Experimental data from ChEMBL document CHEMBL3988442, “University of Dundee, Small-Polar-MMV Screening Library” (2021).
In all, about 48,000 compounds went through this assay and about 13,000 (27%) showed an effect of 50% or more. Some of the results follow.

Tested on: Wolbachia pipientis
Assay: Anti-Wolbachia Cell-Based Screen
Assay type: functional
Parameters: scale not given: in the data most compounds retested in dose-response had high values
Details: 5 µM

SMILES	Percent Effect
CS(=O)(=O)N1CCCCC1CCc1ccc(O)cc1 (stereo not drawn)	6.219%
Cc1cc2c(c(-c3cnccn3)c1)OC(CN)C2 (stereo not drawn)	-6.126%
O=C1NCCN(CC2CC2)C12CCN(Cc1ccco1)CC2	-5.362%
O=C(c1cscn1)N1C[C@@H](Oc2cccnc2)[C@H]2OCCC[C@H]21	101.6%
Cc1n[nH]cc1CNC1CCN(c2ccc(F)cc2)CC1.Cl	-3.892%
Cc1cccc(SC2CCN(C(=O)CCCn3cnnn3)CC2)c1	97.25%
O=C(c1cc2c(s1)CCC2)N1CCC(c2cnccn2)CC1	151.2%
CC(=O)N1CCC2(CC1)c1ncc(-c3ccccc3)n1CCN2C	98.56%
CCC(CO)N(Cc1cccs1)C(=O)Cc1ccncc1 (stereo not drawn)	-5.56%
CC(C)(C)OC(=O)N1CCN(S(=O)(=O)CCCC#N)C2(CCCCC2)C1	111.4%
Cc1cc(CN2CCN(S(=O)(=O)c3c(C)c(Cl)cc(C)c3Cl)CC2)on1	85.02%
CCc1c(C(=O)N2CCNC(=O)C2)cnn1C(C)(C)C	104.8%
Cn1cnc2c1C(COCC1CC1)CN(Cc1ccc3c(c1)OCO3)C2.O=C(O)C(F)(F)F.O=C(O)C(F)(F)F (stereo not drawn)	34.98%
O=C1CCSCC(C(=O)N2CCCC2)N1 (stereo not drawn)	-10.11%
Cc1nn(C)c(C)c1CN(C)S(=O)(=O)c1c(C)n[nH]c1C	32.27%
NS(=O)(=O)CCN1CCOC(c2ccc(Cl)cc2)C1 (stereo not drawn)	-9.973%
CNS(=O)(=O)c1cccc(C(C)NCc2ccncc2)c1 (stereo not drawn)	-20.6%
NC(=O)c1cccnc1N1CCN(c2ncnc3c2CCNC3)CC1	-13.85%
Cc1cc(C)nc(NC2CCOC3(CCCC3)C2)n1 (stereo not drawn)	-13.03%
CSCC(=O)N(C)Cc1cnn(-c2ccc(F)cc2)c1	-3.16%
O=C(O)c1coc(COc2cccc(F)c2)n1	4.925%
Cc1cnc(N2CCCC3(CCOCC3)C2)nc1	109.2%

SMILES	Percent Effect
O=C(NCC(O)c1cccc(F)c1)c1sccc1OC(F)F (stereo not drawn)	13.48%
CN(C)C(=O)N1CCC2(CC1)CN(CC1CC1)CC21CCNC1=O.O=C(O)C(F)(F)F (stereo not drawn)	-46.87%
O=C1N(c2ccc(F)cc2)Cc2nc(=O)n(Cc3cccc(Cl)c3)n21	-4.998%
Cn1ncc2c(=O)[nH]c(CN3CCCC3Cc3ccc(F)cc3)nc21 (stereo not drawn)	116%
c1ccc2c(c1)CCN(c1ncnc3sc4c(c13)CCNC4)C2	-22.34%
CCc1c(C(=O)N2CCN(CC(N)=O)CC2)cnn1C(C)(C)C	15.08%
C[C@@H]1CN(Cc2ccncc2)C[C@@]1(O)C1CC1	102.1%
CCC(CC(=O)NS(=O)(=O)C(C)C)c1ccccc1 (stereo not drawn)	10.71%
O=C(c1cccc(O)c1)N1CCN(Cc2nnc(C3CCC3)o2)CC1	6.828%
CCOC1COC2(CCN(CC3CCOCC3)CC2)C1.O=C(O)C(F)(F)F (stereo not drawn)	102.9%
CCN(CC)CC1CCN(Cc2ccn(C)c(=O)c2)CC1	118.1%
Cn1ccnc1CN1CCOCC(Cc2ccccn2)C1 (stereo not drawn)	-4.289%
CSc1ccc(CN(CCO)Cc2nccn2C)cc1	-0.296%
c1cc(-c2noc([C@@H]3CCCN3CC3CC3)n2)cc(N2CCCC2)n1	1.663%
CCCSc1nc(N)c(NC(=O)c2ccc(OC)c(OC)c2)c(=O)[nH]1	-5.573%
Cc1ccc(NC2CCCN(Cc3ccc(Cl)cc3)C2)nn1 (stereo not drawn)	105.3%
COc1cccc(CCN2C[C@H]3CCNCC[C@H]3S2(=O)=O)c1.O=C(O)C(F)(F)F	12.24%
CCN1CCN(S(=O)(=O)N2CCCCCC2)[C@H]2CS(=O)(=O)C[C@H]21	2.124%
COc1ccc(C)cc1CCNS(C)(=O)=O	4.512%
CCn1nc2c(cc1=O)CN(Cc1nc3ccccc3c(=O)[nH]1)CC2	-16.27%
N[C@@H]1c2ccccc2C2(CCN(C(=O)c3ccc(=O)[nH]c3)CC2)[C@H]1O	2.656%
CCCc1noc(CCC(=O)N2CCCC(c3ccn[nH]3)C2)n1 (stereo not drawn)	-9.271%

SMILES	Percent Effect
COc1c(CNCc2cccc(Cn3ccnc3C)c2)c(C)nn1C.Cl	162.7%
CCC[C@H]1CN(Cc2ccc3c(c2)OCCO3)C[C@@H]1NC(=O)COC	-19.75%
CC(C)n1ccnc1CNC(=O)c1cccc(CCC(C)(C)O)c1	1.765%
O=C(O)CCn1ccc2c(nnc3c(-c4ccc(F)cc4)cnn32)c1=O	102.5%
CCOC(=O)[C@H]1[C@@H](O)C(=O)N(C)C12CCN(C(=O)C(CC)CC)CC2	87.69%
CC(=O)N1CCC2(CC1)CN(C)C(=O)C[C@H]2C(F)(F)F.Cl	-12.08%
Cc1cnc(N2C[C@@H]3CCN(CC(=O)N(C)C)C(=O)[C@H]3C2)nc1.O=C(O)C(F)(F)F	-29.89%
Cc1ccc(CN2CCc3c(COCC4CC4)nn(C)c3C2)s1.O=C(O)C(F)(F)F	115.6%
Cc1nc(CN2C(=O)CCC23CCN(Cc2ccco2)CC3)cs1	111.9%
COC(=O)c1cc(OCC2CCC2)cc(C(=O)N[C@@H]2CNCC[C@H]2O)c1	8.764%
COc1cc(CN2CCN(c3cccc(OC)c3)C(=O)C2)cc(OC)c1	-15.09%
OC[C@H]1CN(Cc2c(Cl)cncc2Cl)C[C@H]1CN1CCOCC1	11.24%
Cc1cc(N2CCCC2Cn2nc(C)cc2C)n2ncnc2n1 (stereo not drawn)	10.49%
Cc1nn(C)c(C)c1C1CCCN1C(=O)CCNc1ncccn1 (stereo not drawn)	2.112%
Cc1cc(C)n(CC2CCCCN2CC(=O)Nc2nnc(C)s2)n1 (stereo not drawn)	-11.09%
Cc1ccc([C@@H]2CN(C(=O)c3cccnn3)C[C@H]2NC(=O)C2CC2)cc1	2.45%
CN(C(=O)c1ccc(NC(=O)c2cc[nH]n2)cc1)C1CCCCC1	-4.101%
CN1CCCC1c1ccc(C(=O)N2CCc3ccccc3C2)s1 (stereo not drawn)	10.54%
COc1cc2nc(NCc3cc(C)on3)nc(N)c2cc1OC	-8.416%
O=C(NC1(C(=O)NCC2CC2)CCCC1)C1Cc2cc(F)ccc2O1 (stereo not drawn)	-11.6%
CC1COCCN1Cc1nc(-c2ccsc2)no1 (stereo not drawn)	130%
COc1ccc(-c2noc(C(=O)NCCN3CCCCC3)n2)cc1OC	-3.645%

SMILES	Percent Effect
Cc1cc(CN(C)C(=O)Nc2cnc3c(c2)c(C)nn3C)no1	2.843%
Cc1ccc(S(=O)(=O)Cc2noc([C@@H]3C[C@@H](O)CN3C(C)C)n2)cc1	-1.954%
Cc1oc(C)c(C(=O)NCc2cccc(NC(=O)CN(C)C)c2)c1C	14.93%
COCCCNc1ncc(-c2cccc(F)c2)c(-c2nccn2C)n1	116.3%
Cc1ccc(NC2CCN(C(=O)CCc3ccsc3)CC2)nn1	107.5%
COC(=O)NCCCC(=O)NCC1(c2cccc(Cl)c2)CC1	-5.013%
COc1ccc(OCc2sc(C3(O)CCCNCC3)nc2C)cc1.Cl (stereo not drawn)	-5.149%
Cc1nn(C)c2nc(NCCOCCO)sc12	-15.08%
CCN1CC[C@@]2(C(=O)N3CCOCC3)CCN(C(=O)CC(C)C)CC[C@@H]12.O=C(O)C(F)(F)F	-11.51%
COc1ccc(NC(=O)CSc2ccc3nncn3n2)c(OC)c1	116.1%
COc1nc2ccn(CCc3scnc3C)c(=O)c2cc1C#N	-7.908%
COC1CCN(C(=O)CCc2c(C)nc3ccnn3c2C)CC1	2.453%
CCSc1ncccc1C(=O)NCc1ccc(N(C)C)cc1	103%
CCC(C)NC(=O)Cn1c(Nc2cc(C)cc(C)c2)nc(C)cc1=O (stereo not drawn)	130.9%
COc1ccc(C(=O)N2C[C@@H](CN3CCCCC3)[C@@H](CO)C2)cc1Cl	-0.8846%
COc1ccccc1CNCCc1cccc(C(N)=O)c1	-10.3%
CC(OCc1ccccc1)C(=O)NCc1ccc(N(C)C)cc1 (stereo not drawn)	130.9%
Cc1cc(C)n(-c2ccc(N3CCC4(CC3)OCC(C)O4)nc2)n1 (stereo not drawn)	14.39%
O=C(NCC1CC1)c1cc2c(s1)CCN2C(=O)c1ccc(F)cc1	95.26%
Cc1cc(CN2CCCC(C)(CO)C2)ccc1F (stereo not drawn)	-2.653%
CC(c1ccccc1)n1c(SCC(=O)O)nnc1-c1ccn[nH]1 (stereo not drawn)	-4.886%
Cn1nnc2c1CCN(C(=O)CC1CC1)C2COCCN1CCCC1 (stereo not drawn)	-8.962%

SMILES	Percent Effect
CCOCCCNC(=O)c1cn(CC)nc1C	9.774%
Cn1cc(CCN2CCOC(CNc3cccnn3)C2)cn1 (stereo not drawn)	102.6%
CCn1ccnc1CN1CCN(Cc2ccccn2)CC1C (stereo not drawn)	-25.03%
Cc1cc(C)cc(CNCCS(=O)(=O)N2CCOCC2)c1	-11.28%
O=C(O)C1(Cc2cc(-c3cccc(F)c3)no2)CCOCC1	-9.48%
COc1ccccc1CC(=O)N1CC[C@@]2(CCCO2)[C@@H](OC)C1	3.075%
Cc1ncsc1CN1CC[C@H]2OCC[C@@]2(C(=O)NC2CC2)C1.O=C(O)C(F)(F)F	0.183%
CCOc1ccc(CN2CC[C@](C)(O)C(C)(C)C2)cn1	-8.073%
Cn1ccnc1-c1cccc(NC(=O)NCCN2CCOCC2)c1	1.066%
CCN(CC)c1ccc(C(=O)N2C[C@@H]3CC[C@H](C2)N(CCOC)C3)cc1	14.63%
O=C(C1CC=CC1)N1CCCn2nnc(CNc3ncccn3)c2C1	108.6%
CN1CCc2c(NC(=O)NCc3ccccc3Cl)cccc21	-4.639%
O=C(c1cccc(Cn2ccnc2)c1)N1CCCC(n2ccnc2)C1 (stereo not drawn)	0.5166%
Cc1noc(C)c1C(=O)N(C)C(C)c1ccc(S(C)(=O)=O)cc1 (stereo not drawn)	-13.22%
O=C(Nc1ccc(-c2ccccc2)cc1)N1C[C@@H]2CNC[C@]2(C(=O)O)C1	6.586%
CC(C)c1cc(NC2CCN(C(=O)N3CCCC3)CC2)ncn1	-23.56%
CCOC(=O)N1CCC2(CC1)N=C(CCC(C)C)NC2=O	0.1534%
COCCN1CCO[C@@H]2CN(Cc3ccc(C)s3)C[C@@H]2C1.O=C(O)C(F)(F)F.O=C(O)C(F)(F)F	-5.835%
O=C(c1ccc(F)cc1Cl)N1CCn2c(nnc2C(F)(F)F)C1	-1.794%
Cc1cc(C(=O)NCc2ccnc(N(C)C)c2)c(C)o1	4.439%
